From PubChem BioAssay
PI5P4K alpha inh – inhibitors of human PI5P4K alpha. AID 652105. PI5P4Kalpha enzyme, ADP-Glo luminescence, 60 min; stronger effect = lower value. max response, %. P48426. 1.2% of 330,000 active; active means max response of -50% or lower; inconclusive means between -30% and -50%; inactive means -30% or higher; further: value at the top dose of about 77 µM; on the % scale 0 is the no-effect control and ±100 the full control effect
Target sequence (P48426 whole entry, looked up): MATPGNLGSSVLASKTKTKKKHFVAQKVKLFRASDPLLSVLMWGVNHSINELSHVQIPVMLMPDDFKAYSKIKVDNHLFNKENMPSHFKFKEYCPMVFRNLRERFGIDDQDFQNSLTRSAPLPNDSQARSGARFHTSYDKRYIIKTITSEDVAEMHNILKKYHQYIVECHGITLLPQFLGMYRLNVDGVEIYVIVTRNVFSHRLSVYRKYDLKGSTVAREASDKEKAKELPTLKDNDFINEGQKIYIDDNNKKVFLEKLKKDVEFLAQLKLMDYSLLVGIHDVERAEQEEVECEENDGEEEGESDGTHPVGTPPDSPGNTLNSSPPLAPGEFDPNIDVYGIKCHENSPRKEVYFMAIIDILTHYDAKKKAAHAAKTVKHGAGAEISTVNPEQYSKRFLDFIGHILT
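Single end-point luminescence (ADP-Glo) quantified ADP from PI5P4Kalpha turnover; ATP 5 microM final, 1 h at RT, 0.1% CHAPS and 0.28 mM EGTA in HEPES pH 7.4.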
HP1b binding inh – inhibitors of HP1-beta chromodomain binding to methylated histone tails; P83916; AlphaScreen HP1-beta / biotin-H3K9me3 peptide binding; Potency, µM (titrated, usually from 114 µM), for the others: at the top dose activity change, negative = inhibition, hits mostly inhibitors; 0.56% of 390,000 active; AID 540317; further: potency means the concentration at half of the fitted maximal effect; nearly all actives have a fitted effect of over 70% in size
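AlphaScreen: HP1-beta (50 nM) preformed 30 min with biotin-H3(1-18)K9me3 peptide (50 nM) in PBS pH 7.4, 0.01% Tween-20. Compound added for 30 min at RT, then streptavidin donor/nickel chelate acceptor beads (10 ug/mL) for 30 min.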
PLK1 PBD block – inhibitors of human PLK1 polo-box domain binding. Potency, µM, for inactives: max response, negative = inhibition, actives largely listed as inhibitors. Plk1 PBD binding of FITC phosphopeptide, fluorescence polarization. P53350. 2.8% of 360,000 active; further: potency means the concentration at half of the fitted maximal effect; series mostly up to about 57 µM; on the % scale 0 is the no-effect control and ±100 the full control effect; nearly all actives have a fitted effect of over 65% in size
BAZ2B inh – BAZ2B (human) inhibition; 4.4% of 360,000 active; AlphaScreen BAZ2B-H3K14Ac peptide displacement; AID 504333; Q9UIF8; Potency, µM (highest dose often 114 µM), inactives show at the highest dose activity change, negative = inhibition, usual class: inhibitors; further: potency means the concentration at half of the fitted maximal effect; on the % scale 0 is the no-effect control and ±100 the full control effect; nearly all actives have a fitted effect of over 60% in size
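Protein-peptide AlphaScreen: BAZ2B 50 nM, b-H3K14Ac 50 nM, 1x PBS pH 7.4 + 0.01% Tween-20. Preincubation 30 min RT; cpd 30 min RT (top 110 uM); beads 20 min RT, light-protected.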
JMJD2A Tudor – JMJD2A Tudor domain (human) inhibition; AlphaScreen JMJD2A-Tudor / H3K4me3 peptide binding; AID 504339; 4.4% of 390,000 active; O75164; Potency, µM (highest dose often 114 µM), without a hit: at the top dose activity change, negative = inhibition, most hits filed as inhibitors; further: potency means the concentration at half of the fitted maximal effect; on the % scale 0 is the no-effect control and ±100 the full control effect; nearly all actives have a fitted effect of over 50% in size
G9a block – inhibitors of human histone lysine methyltransferase G9a. Q96KQ7. G9a H3K9 monomethylation, AlphaScreen, 2 h. Potency, µM (doses to about 102 µM), for inactives: top-dose activity, negative = inhibition, actives largely listed as inhibitors. 8.8% of 350,000 active. AID 504332; further: potency means the concentration at half of the fitted maximal effect; on the % scale 0 is the no-effect control and ±100 the full control effect; nearly all actives have a fitted effect of over 75% in size
Target sequence (Q96KQ7 913-1193 limits assumed): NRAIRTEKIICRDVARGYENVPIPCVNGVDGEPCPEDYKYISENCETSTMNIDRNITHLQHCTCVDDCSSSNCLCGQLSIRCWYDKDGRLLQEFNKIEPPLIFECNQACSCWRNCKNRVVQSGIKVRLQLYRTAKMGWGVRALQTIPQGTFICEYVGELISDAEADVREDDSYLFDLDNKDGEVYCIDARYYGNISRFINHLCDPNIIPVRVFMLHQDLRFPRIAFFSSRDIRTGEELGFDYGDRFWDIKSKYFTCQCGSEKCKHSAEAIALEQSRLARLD
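Readings reflect AlphaScreen signal from monomethyl-H3K9 antibody detection. HMT at 20 nM; substrate b-H3K9 500 nM; cofactor SAM 20 uM; 2 h RT reaction; compounds tested as titrations in qHTS with 15 min preincubation.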
The depositor's hits bear a star; ? = inconclusive; . = no result given; [ ] = another dose, or the depositor's remark. Shown are actives, neighbours in structure and some others; about 12% of the full set was active somewhere. Unless noted, the call rests on the fitted dose curve; in most records, active means well fitted curve in the direction sought with a large enough effect; inconclusive means small, poorly fitted or top-dose-only effect, or another doubt; inactive means no such curve, though single readings can be large; an effect the other way counts as inactive or inconclusive.

SMILES	PI5P4K alpha inh	HP1b binding inh	PLK1 PBD block	BAZ2B inh	JMJD2A Tudor	G9a block
Cc1ccc(C2=NN(CCC#N)C(=O)CO2)cc1	3	34%	-3%	1%	-13%	?
O=C1ON=C(c2ccccc2[N+](=O)[O-])/C1=C/c1cccc([N+](=O)[O-])c1O	-9	30%	?	-2%	?	1µM*
COc1cccc(NC(=O)c2sc3nc(C)c(C(=O)Nc4ccc(C)cc4C)c(-c4ccc(C)o4)c3c2N)c1	.	17%	.	-14%	-16%	13%[59 µM]
O=C(CC(c1ccccc1)C1CCCCC1=O)c1ccco1 (configuration not stated)	4	13%	-8%	2%	-16%	5%[59 µM]
COc1cc(S(=O)(=O)N(Cc2ccco2)C2CCCC2)ccc1-n1cnnn1	.	42%	-6%	2%	-34%	32µM*
C=CCNc1nc(C(=O)OCC(=O)c2ccc(C)c([N+](=O)[O-])c2)cs1	?	-13%	-18%	50µM*	-24%	13%
COc1ccc(OC)c(C2C(C(=O)c3cc4ccccc4o3)=C(O)C(=O)N2c2cc(C)on2)c1 (configuration not stated)	-26	-6%	-28%	-4%	-31%	?
CCSC1=NC2(CCN(C(=O)NC3CCCCC3)CC2)N=C1c1ccc(C)cc1	.	22%	.	-3%[57.1 µM]	12%	6%[59 µM]
CCOc1ccc(C2c3[nH]c4ccccc4c3CCN2C(=O)CSc2ccccc2)cc1 (configuration not stated)	.	-10%[57 µM]	.	-28%	?	-1%[59 µM]
CCN(CC)S(=O)(=O)c1cc(NC(=O)C2CCN(c3ncnc4sc(C)c(C)c34)CC2)ccc1Cl	9	34%	-4%	-17%	-24%	45µM*
Cc1ccc(NC(=O)/C(=C\c2ccco2)NC(=O)c2ccco2)cc1	0	47%	-23%	-1%	?	28µM*
Cc1cn2c(=O)cc(COC(=O)c3cccc(NC(=O)c4ccccc4Cl)c3)nc2s1	.	-7%	.	-5%	-18%	2%[59 µM]
Cc1oncc1C(=S)Nc1ccccc1	.	-16%	27µM*	3%	-11%	?
CN(C)[C@H]1C(=O)C(C(=O)NCN2CCCC2)=C(O)[C@]2(O)C(=O)C3=C(O)c4c(O)cccc4[C@](C)(O)[C@H]3C[C@H]12	.	.	.	.	.	1.6µM*
CN(C)c1ccc(NC(=O)c2sc(SCC(=O)Nc3nccs3)nc2N)cc1	-26	?	-11%	40µM*	?	?
CC(=O)Nc1cccc(C(=O)Nc2ccc(S(=O)(=O)NC3=NCCCCC3)cc2)c1	1	20%	-10%	4%	-15%	19%[0.501 µM]
CCOc1ccc(N2C(=O)CC(NC3CCN(C(=O)c4ccc(F)cc4)CC3)C2=O)cc1 (configuration not stated)	4	54%	-6%	-4%	-17%	13µM*
CC(C)NC(=O)N[C@H]1C=C[C@H](CC(=O)NCc2ccc(Oc3ccccc3)cc2)O[C@@H]1CO	2	.	-3%	.	.	.
Oc1c(/C=C/C=C/C=Nc2ccccc2)sc(=S)n1Cc1ccccc1	-79*	?	?	?	?	2.2µM*
Nc1[nH]n(-c2ccccc2)c(=O)c1N=Nc1ccccc1	16	?	-8%	7.9µM*	13µM*	4.5µM*
O=C(CCNS(=O)(=O)c1ccc2c(c1)CCN2C(=O)C1CC1)N1CCN(c2cccc(Cl)c2)CC1	.	2%[57 µM]	.	-19%	-14%	-30%[59 µM]
CC(=O)c1cccc(NC(=O)c2noc3c2CSc2ccccc2-3)c1	.	38%	.	3%	8%	-32%[59 µM]
CCCNC(=O)c1nn2c(C(F)(F)F)cc(-c3ccccc3)nc2c1Cl	8	26%	-2%	-2%	-17%	61%
Cn1c(=O)c2c(SCC(=O)N3CCc4ccccc43)nc(-c3ccccc3Cl)nc2n(C)c1=O	.	7%[57 µM]	.	6%	-15%	?
COc1ccc(OC)c(-n2c(C)nc3cc(C(=O)O)ccc32)c1	-7	27%	-17%	2%	-11%	?
SMILES	PI5P4K alpha inh	HP1b binding inh	PLK1 PBD block	BAZ2B inh	JMJD2A Tudor	G9a block
CCOc1ccc(C2=NC(c3cccs3)=Nc3ccc(CC)cc3N2)cc1OCC	.	?	.	10µM*	25µM*	10µM*
C[C@H](NC(=O)[C@@H]1Cc2ccccc2CN1)C(=O)NCC1CCCO1 (some centres not stated)	-13	19%	30µM*	-4%	?	40µM*
c1ccc2c(c1)oc1c(NCC3CCCO3)ncnc12 (configuration not stated)	3	31%	-4%	-35%	-11%	.
CCOC(=O)c1ccccc1NC(=O)COC(=O)CCC(=O)c1ccccc1	13	73%	11%	23%	28%	126%
CCCCNC(=O)C1CCN(C/C(C)=C/c2ccccc2)CC1	-8	-9%	?	50µM*	6.3µM*	?
O=C(CSc1n[nH]c(-c2ccccc2)n1)c1ccc(O)c(O)c1	.	-13%	-7%	45µM*	63µM*	7.9µM*
Cc1ccc(C(=O)N2CCN(c3cccc(C)c3C)CC2)o1	-1	-6%	1%	-37%	-7%	71µM*
Cc1ccccc1CNC(=O)C1CCCCN1S(=O)(=O)c1ccc(F)cc1 (configuration not stated)	.	34%	.	13%	9%	-1%[59 µM]
Cc1nn(C)c(C)c1NC(=S)Nc1ccc(S(=O)(=O)Nc2ncccn2)cc1	-6	12%	-8%	-15%	-6%	71µM*
Cc1cc(OCC(=O)NCCO)cc(C)c1Cl	6	15%	-6%	8%	89µM*	-7%[59 µM]
O=C(O)CCCCCN1C(=O)/C(=C/c2cn(-c3ccccc3)nc2-c2cccs2)SC1=S	-9	?	27µM*	.	32µM*	.
CCOc1cccc(/C(O)=C2/C(=O)C(=O)N(CCOC)C2c2ccco2)c1 (configuration not stated)	-1	19%	-1%	9%	79µM*	?
CCc1nn2c(=O)cc(-c3ccncc3)nc2s1	.	.	.	.	-10%	.
COc1ccc(CNC(=O)C2CCN(S(=O)(=O)c3ccc(N4CCCC4=O)cc3)CC2)cc1	-4	.	1%	.	.	.
Nc1cc(=O)[nH]c(SCC(=O)Nc2cccc([N+](=O)[O-])c2)n1	-1	60%	-16%	-8%	-11%	28%[12.7 µM]
COCCCNC(=O)c1cc2cc3cc(OC)ccc3nc2o1	0	10%	21µM*	3%	-17%	31%
CCCCCCCCNc1ccccc1S(=O)(=O)NCc1ccccc1	19	214%	-5%	.	89%	.
